Source: PubChem
Compounds with a hit are over-represented: about 2.9% of the library has one in this group of screens.
DRD3 antagonist = qHTS of D3 Dopamine Receptor Antagonist: qHTS. max response, negative = inhibition, %. D3R cells, DiscoveRx beta-arrestin luminescence, antagonist mode; active compounds read low. D(3) dopamine receptor (Homo sapiens), P35462. 360,000 tested, 2.5% active; in the data active means max response below about -50%; further: on the % scale 0 is the no-effect control and ±100 the full control effect
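Cells expressing the human receptor were seeded at 1500 cells/well, incubated overnight at 37 degrees C in 5% CO2, then exposed to library compounds with dopamine controls for 90 minutes at 37 degrees C before luminescent detection.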
MmCpn inh = Inhibitors of TCP-1 ring complex (TRiC) of Methanococcus maripaludis (MmCpn): qHTS | purified Mm-Cpn ATPase, ADP Transcreener TR-FRET | Chaperonin Mm-Cpn (Methanococcus maripaludis) | Potency, µM (top dose mostly 76.9 µM), for the others: at the top dose activity, negative = inhibition, usual class: inhibitors | AID 504842, 2011 | 330,000 tested, 0.031% active; active means well fitted inhibition curve with a large enough effect; further: potency means the concentration at half of the fitted maximal effect; on the % scale 0 is the no-effect control and ±100 the full control effect; nearly all actives have a fitted effect of over 80% in size
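Purified archaeal Mm-CPN (25nM final) preincubated 10 min at 37degC with compound, then 10uM ATP for 30 min at 37degC; ADP measured by HTRF Transcreener TR-FRET; buffer 30 mM TRIS pH 7.4, 100mM KCl, 5mM MgCl2, 1mM DTT.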
Rango complex inh = qHTS Assay for Inhibitors of Rango (Ran-regulated importin-beta cargo) - Importin beta complex formation; Importin subunit beta-1 (Homo sapiens), Q14974; Rango CFP/YFP FRET sensor + importin beta, 45 min; Potency, µM (doses to about 92.2 µM), inactives show at the top dose inhibition of complex formation; 340,000 tested, 0.031% active; AID 540263, 2011;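 further: potency means the concentration at half of the fitted maximal effect; 0% = DMSO wells and 100% = buffer wells lacking importin beta; nearly all actives have a fitted effect of over 15% in size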
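FRET biosensor Rango (snurportin 1 IBB between N-terminal EYFP and C-terminal Cerulean), 50 nM in PBS/1 mM DTT/0.02% Tween-20/0.1% BSA, preincubated 5 min RT with compound; 0.125 microM importin beta added, 45 min RT, CFP/YFP FRET ratio read.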
TSG101-PTAP inh = qHTS Assay for Iinhibitors of HIV-1 Budding by Blocking the Interaction of PTAP/TSG101. 340,000 tested, under 10 active. Potency, µM (titrated, usually from 115 µM), inactives show at the highest dose activity change, negative = inhibition, usual class: inhibitors. Fluorescence polarization, FITC-PTAP peptide / Tsg101 binding; active means well fitted inhibition curve with a large enough effect in the main read-out, with a control signal flat, not every such curve was filed as active; further: potency means the concentration at half of the fitted maximal effect; % of control where 0% means no effect
Target sequence (Q99816 whole entry, looked up): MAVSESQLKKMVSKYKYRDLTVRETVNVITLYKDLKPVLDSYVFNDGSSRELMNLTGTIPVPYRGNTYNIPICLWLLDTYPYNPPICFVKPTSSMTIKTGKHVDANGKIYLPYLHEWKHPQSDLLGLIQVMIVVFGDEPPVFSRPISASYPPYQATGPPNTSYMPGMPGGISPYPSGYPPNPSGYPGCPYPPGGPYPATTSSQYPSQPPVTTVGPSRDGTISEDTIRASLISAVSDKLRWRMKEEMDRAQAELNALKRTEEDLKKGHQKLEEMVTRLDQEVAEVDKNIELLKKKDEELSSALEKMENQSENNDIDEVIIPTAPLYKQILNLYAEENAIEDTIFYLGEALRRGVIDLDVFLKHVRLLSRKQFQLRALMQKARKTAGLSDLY
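Tsg101 binding domain (10 uM final) was mixed with compound and a FITC-labeled PTAP peptide (50 nM final) in HEPES pH 7.5 buffer with NaCl, Tween 20, EDTA and TCEP; fluorescence polarization was read after 20 min at r.t.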
Rango dissoc inh = qHTS Assay for Inhibitors of RanGTP induced Rango (Ran-regulated importin-beta cargo) - Importin beta complex dissociation; Snurportin-1 (Homo sapiens) + GTP-binding nuclear protein Ran (Homo sapiens) + Importin …; Biochemical FRET Rango-importin beta, RanGTP-induced dissociation; Potency, µM (top dose mostly 46.1 µM), for the others: at the highest dose activity change, negative = inhibition; 340,000 tested, 0.071% active; AID 540253, 2011; further: potency means the concentration at half of the fitted maximal effect; % of control where 0% means no effect; nearly all actives have a fitted effect of over 45% in size
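Rango FRET biosensor (snurportin-1 IBB flanked by N-terminal EYFP and C-terminal CFP10) at 0.1 uM, with 0.25 uM importin beta in PBS, 1mM DTT, 0.02% Tween-20, 0.1% BSA. 0.6 uM Ran, 2mM GTP and 0.2 uM RCC1 were then added for 45 min at room temperature. Inhibition read as loss of FRET rise.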
D3 ag = qHTS of D3 Dopamine Receptor Agonist: qHTS; D(3) dopamine receptor (Homo sapiens), P35462; D3R DiscoveRx beta-arrestin cells, luminescence, 90 min; max activation, %; 410,000 tested, 0.58% active; in the data active means max activation above about 30%; further: 0% is about no effect
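Cells at 1500/well, incubated overnight, then treated with pinned compounds (dopamine as control) for 90 min at 37 degrees C. DiscoveRx reagent added for 30 - 60 minutes at room temperature; luminescence read.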
The depositor's hits bear a star; . = no result shown. Unless noted, the call rests on the fitted dose curve.

SMILES | DRD3 antagonist | MmCpn inh | Rango complex inh | TSG101-PTAP inh | Rango dissoc inh | D3 ag
COc1ccc(NC(=O)C2C3C=CC(C3)C2C(=O)NCc2ccco2)c(OC)c1 (stereo not given) | -56* | -1% | 0% | -2% | -13% | 0
Cc1cccc(-c2nc(SCC(=O)NCC3CCCO3)c3c(=O)n(C)c(=O)n(C)c3n2)c1 (stereo not given) | . | . | . | . | . | 13
O=C(NC1CCS(=O)(=O)C1)C1C2CC3CC(C2)CC1C3 (stereo not given) | -11 | -1% | -1% | -4% | 2% | -5
COc1ccc(NC(=O)CCS(=O)(=O)c2nc(-c3cccs3)cc(C(F)(F)F)n2)cc1OC | . | . | . | . | . | -15
Cc1nc(C(=O)NCC(=O)c2ccccc2)c(C(F)(F)F)o1 | -59* | -2% | 0% | -6% | 22% | -12
CCCc1[nH][nH]c(=O)c1C(c1ccccc1)C(C#N)C#N (stereo not given) | -55* | -2% | 0% | -6% | 0% | 1
O=C(Cn1c(C(=O)N2CCN(C3CCCC3)CC2)cc2sccc21)c1ccccc1 | -78* | 0% | 6% | -11% | -2% | -37
NC(=O)N1CCN(CCCN2c3ccccc3Sc3cc(Cl)ccc32)CC1 | -69* | . | . | . | . | -7
CC(C)CC(=O)Nc1nnc(S(=O)(=O)N(C)Cc2ccc(Cl)cc2)s1 | . | . | . | . | . | 5
O=C(CCl)N(c1ccccc1)C1CCCCC1 | -65* | 2% | 2% | -6% | -6% | -11
COc1ccc2nc(N(Cc3cccnc3)C(=O)c3ccc(Cl)cc3)sc2c1 | . | . | . | . | . | 60*
Cc1cc(S(=O)(=O)N2CCCOC2CNC(=O)C(=O)NCCc2ccco2)ccc1F (stereo not given) | 16 | -1% | -2% | 1% | 1% | 1
O=C(NCCN1CCC(n2c(=O)[nH]c3ccccc32)CC1)c1ccc(Cl)c(Cl)c1 | -85* | . | . | . | . | -15
CCc1nc2nc(C)c(NS(=O)(=O)c3ccc(C(C)(C)C)cc3)c(=O)n2[nH]1 | . | . | . | . | . | 7
O=c1c2ccccc2[nH]c(=S)n1CCN1CCc2ccccc2C1 | -90* | 0% | -1% | 0% | 15% | -27
Cc1ccc(S(=O)(=O)CC(c2ccccc2)N2CCCCC2)cc1 (stereo not given) | -18 | 1% | 1% | -2% | 5% | -11
COc1ccc(-n2c(=S)[nH]c3cc(C(=O)NCc4ccccc4OC)ccc3c2=O)c(OC)c1 | -13 | -3% | 4% | -1% | 0% | 8
COc1ccc(-n2nc3c(N4CCC(C(=O)NCc5cccc(F)c5)CC4)nnc(C)c3c2C)cc1 | . | . | . | . | . | -14
Cc1ccccc1Cc1c(C)nc2c(C(=O)NCc3ccc4c(c3)OCO4)cnn2c1C | -81* | 2% | -1% | . | -3% | -22
COc1cccc(C(c2nnnn2C2CCCCC2)N2CCN(C/C=C/c3ccccc3)CC2)c1OC (stereo not given) | -118* | . | . | . | . | -17
COc1cccc(N2[C@@H](CC(=O)O)c3ccccc3S2(=O)=O)c1 | 10 | . | 3% | -2% | 15% | 9
O=C(Nc1ccc(CN2CCCCC2)cc1)c1ccc(Br)o1 | -62* | -1% | 0% | 0% | 13% | -15
Cc1oc2cc3oc(=O)c(CCC(=O)N(C)CC(=O)O)c(C)c3cc2c1C | -67* | -5% | 4% | -1% | 16% | 3
CCOC(=O)c1sc2ccccc2c1S(=O)(=O)Nc1cc(OC)ccc1OC | . | . | . | . | . | -5
CC1CCN(CCC(=O)Nc2ccc(Cl)cc2)CC1 | -64* | 1% | 2% | -2% | 11% | -15
